Assay results as given in PubChem BioAssay (NCI).
Compounds without any hit were thinned out: in the full panel of roughly 83,000, 20% have a hit.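 For each line, cells grew in 96-well plates with the test compound present at a single concentration for 48 hours.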 The source made the active and inactive calls. How the source made its calls: active means growth percent below 10; inactive means the rest.

Tests used:
Test in all cases: NCI-60 one-dose screen, 48 h (100 = growth as untreated, 0 = no growth, -100 = all killed)
Conditions in all cases: 10 µM unless noted
[1] = system: DU-145 prostate
[2] = system: K-562 leukemia
[3] = system: MALME-3M melanoma
[4] = system: MDA-MB-231 breast
[5] = system: RXF 393 renal
[6] = system: SF-268 CNS
[7] = system: SF-295 CNS
[8] = system: SF-539 CNS
[9] = system: UACC-257 melanoma
[10] = system: M14 melanoma

Measured: growth

CCOC(=O)/C(=C/c1ccc([N+](=O)[O-])cc1)C(=O)c1ccccc1
active: [2] 4.82% | [5] -11.1% | [8] -24.9%
inactive: [1] 65.3% | [3] 32.4% | [4] 20.1% | [6] 24.5% | [7] 81.6% | [9] 45.4% | [10] 32.4%

COc1ccc(/C=N\NC(=O)c2ccc3nc(-c4ccc(Cl)cc4)[nH]c3c2)cc1
inactive: [1] 79.3% | [2] 31.9% | [4] 39.8% | [5] 43.8% | [6] 19.9% | [8] 42.6% | [9] 54.4% | [10] 26.2%
active: [3] 6.53% | [7] -38.9%

CC(=O)Cc1nsc(NC(=O)c2cc(-c3cc(Cl)ccc3Cl)oc2C)n1
inactive: [1] 110% | [2] 102% | [3] 113% | [4] 101% | [5] 103% | [6] 98.8% | [7] 99.6% | [8] 102% | [9] 93.8% | [10] 102%

Cc1ccc(-c2nc(C#N)c(S(=O)(=O)n3nc(C)cc3N)o2)cc1
inactive: [1] 108% | [4] 88.3% | [5] 76.8% | [6] 93.5% | [7] 109% | [8] 96.7% | [9] 95.1% | [10] 48.8%
active: [2] -17.2% | [3] -63.3%

COc1cc(CNC(=O)CCCC/C=C/C(C)C)ccc1OCc1cn(-c2cccc([N+](=O)[O-])c2)nn1
inactive: [1] 109% | [2] 81.5% | [3] 103% | [4] 88.4% | [5] 92.7% | [6] 92.3% | [7] 104% | [8] 94.4% | [9] 94.4% | [10] 93.5%

CS(=O)(=O)Nc1cc(-c2ccc3ncnc(Nc4cccc(Cl)c4)c3c2)cnc1Cl
active: [3] -25.7% | [4] 7.96% | [5] -44% | [7] -22.6% | [8] -22% | [9] -3.23% | [10] -2.15%
inactive: [1] 14.5% | [2] 18.9% | [6] 13.9%

Cc1c2cnccc2c(C)c2c1c1cc(C(=O)O)ccc1n2C
active: [1] 4.3% | [2] 9.3% | [3] -31.8% | [4] 3.08% | [5] -72.1% | [6] 0.973% | [7] -2.38% | [8] -24.5% | [9] -31.4% | [10] -0.906%

O=C(O)COc1ccc(F)cc1
inactive: [1] 109% | [2] 97.1% | [3] 107% | [4] 100% | [5] 107% | [6] 93.6% | [7] 102% | [8] 96.9% | [9] 102% | [10] 109%

CCCCCCCCCCCCCC[n+]1ccc2c(C)c3c(c(C)c2c1)c1cc(O)ccc1n3CC
active: [1] -93.4% | [2] -55.7% | [3] -84.7% | [4] -74.6% | [5] -63.3% | [6] -82.7% | [7] -54.3% | [8] -83.9% | [9] -69.3% | [10] -86.7%

COc1cc2cc(Oc3ccc(NC(=O)Nc4ccc(Cl)c(Cl)c4)cc3)c(C)nc2cc1OCCN1CCCCC1
inactive: [1] 97% | [3] 13.9% | [4] 91.4% | [5] 73.7% | [6] 92% | [7] 99.1% | [8] 86.8% | [9] 93.6%
active: [2] -35.7% | [10] -33.4%

Cc1c(N2CCCCC2)[nH]c2ccccc12
inactive: [1] 120% | [2] 113% | [3] 121% | [4] 121% | [5] 116% | [6] 117% | [7] 89% | [8] 121% | [9] 94% | [10] 105%
